Test results published in PubChem BioAssay AID624052 (National Center for Advancing Translational Sciences (NCATS), 2012).
Active and inactive are the calls of the source.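 Rule for the calls: active = IC50 at or below 10 µM; inconclusive = IC50 above 10 µM but below 20 µM; inactive = IC50 of 20 µM or more.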

Biological target: Neuropeptide S receptor (Homo sapiens) (UniProt Q6W5P4)
Test: Robust Characterization of Calcium Signal Transduction Antagonists of the Neuropeptide S Receptor: SAR
Conditions: CHO-NPSR cells, NPS-induced calcium fluorescence (FDSS)
Text: Neuropeptide S receptor (NPSR), previously known as GPR154, is a recently de-orphanized G protein coupled receptor. Its endogenous ligand is the 20 amino acids peptide Neuropeptide S (NPS). […] NPS and its receptor are found in various tissues. Specifically they are highly expressed in brain areas that have been implicated in modulation of arousal, stress and anxiety. Central administration of NPS in mice produces an unusual profile of activity by inducing wakefulness and arousal, while at the same time suppressing anxiety. Therefore, NPSR may represent a novel drug target for the treatment of sleep and anxiety disorders. To identify NPSR antagonists, we developed a cell-based assay with transfected NPS receptor. NPS can stimulate the production of cAMP as well as release intracellular calcium in Chinese hamster ovary cells stably expressing NPS receptor. This change in intracellular calcium can be detected using a calcium indicator dye on a calcium imaging plate reader system (FDSS). This particular assay uses a high density of sampling across concentration-response space to establish more confidence estimates of potency. NIH Chemical Genomics Center [NCGC] NIH Molecular Libraries Probe Production centers Network [MLPCN] MLPCN Grant: DA026210 Assay Submitter (PI): Heilig, Markus Alexander
A Chinese hamster ovary (CHO) cell line stably expressing the NPS receptor (CHO-NPSR) was obtained from Dr. Heilig lab at NIAAA and maintained in F-12 Kaighn's media (Invitrogen, Carlsbad, CA, 21127) supplemented with 10 % FBS, 100 units/ml penicillin, 100 ug/ml streptomycin and 250 ug/ml geneticin at 37C, 5% CO2 in a humidified atmosphere. Before the assay, aliquots of cells were frozen and stored at -135C. The assay was performed on a FDSS-7000 kinetic plate reader in 1536-well format. For both agonist (1-220s) and antagonist (221-400s) phases, the maximums of kinetic fluorescence responses were converted separately into text files using the instrument's software data export utility. Data for agonist response were normalized to the controls for basal activity (DMSO only) and 100% activation (NPS). Data for antagonist response were normalized to the controls for basal activity (DMSO only) and 100% inhibition (No NPS control). AC50 values were determined from concentration-response data modeled with the standard Hill equation. NPS 1536-well FDSS assay protocol: (1) Frozen CHO-NPSR cells were thaw, washed once with fresh media and resuspended in F-12 Kaighn's media supplemented with 10 % FBS, 100 units/ml penicillin and 100 ug/ml streptomycin. Cells were plated at 3 ul/well (1200 cells) to black, clear-bottom, tissue-culture treated 1536-well plates, and then cultured at 37C, 5 % CO2 for 16 to 30 hours. […]

Sequence of Neuropeptide S receptor (Homo sapiens) (Q6W5P4 whole entry, looked up): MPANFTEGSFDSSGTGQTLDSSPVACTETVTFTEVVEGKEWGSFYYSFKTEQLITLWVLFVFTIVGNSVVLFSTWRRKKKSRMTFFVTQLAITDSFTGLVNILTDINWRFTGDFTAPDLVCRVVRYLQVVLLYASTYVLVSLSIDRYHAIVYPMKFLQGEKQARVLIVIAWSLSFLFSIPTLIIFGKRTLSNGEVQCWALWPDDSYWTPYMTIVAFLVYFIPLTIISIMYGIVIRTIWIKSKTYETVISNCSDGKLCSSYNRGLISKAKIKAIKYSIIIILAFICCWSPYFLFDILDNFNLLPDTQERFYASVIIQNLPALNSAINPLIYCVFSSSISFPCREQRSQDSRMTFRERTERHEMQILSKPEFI

IC50, active:
O=C1OC(c2ccccc2)(c2ccccc2)N2CCN(C(=O)NCc3ccc(F)cc3)CC12 (centres undefined) 570 nM, CCC(C)(CCN1CCOCC1)N(Cc1cc2ccccc2n(C)c1=O)C(=O)C1CCCCC1 (centres undefined) 57.8 nM, COc1ccc(C2c3c(ncn(CCN4CCOCC4)c3=N)Oc3ccc4ccccc4c32)cc1OC (centres undefined) 4940 nM, Cc1c(P(=S)(c2ccccc2)c2ccccc2)[n+]2ccccc2n1C/C=C/c1ccccc1 36.5 nM
